Reference: PubChem BioAssay AID1347138 (National Center for Advancing Translational Sciences (NCATS), 2019)
Some of the results follow. Entries that show only a call come without a potency. Records with an inconclusive call do not appear. Activity calls are given as the source filed them. Calls follow the shape of the dose curve; as a rule, active = well fitted inhibition curve with a large enough effect; inconclusive = small, poorly fitted or top-dose-only effect; inactive = no such curve, though single readings can be large or run the other way.

Experiment: qHTS of pediatric cancer cell lines to identify multiple opportunities for drug repurposing: Orthogonal 3D caspase screen for TC32 cells
Conditions: TC32 3D spheroids, caspase-3/7 fluorescence imaging, 24 h; series mostly up to 30.7 µM
From the text: Drug repurposing or repositioning has been offered as a strategy for drug development in oncology programs. This approach has special potential for childhood cancers and other rare or orphan diseases, where the expected return on new drug development has been a disincentive to pharmaceuticals. […] In this project we exploit the poly-pharmacology of drugs to discover new indications via phenotypic screening of a panel of 19 well-characterized cell lines derived from solid tumors seen in children and adolescents. The goal is to identify approved drugs with previously unrecognized anticancer properties that has the potential to reveal new mechanisms and biological processes involved in carcinogenesis or drug resistance. We employed a titration-based paradigm (quantitative high-throughput screening or qHTS), where all compounds were tested at multiple concentrations for their effect on cell viability. Concentration-response curves (CRCs) were derived directly from the primary screen, and both potency and efficacy values were used to identify compounds with robust bioactivity profiles. […] These two assays will be used to validate active compounds and assess the correlation of compound's potency in 2D vs 3D cultures on selected cell lines. Assay Submitter: Nathalia J. Martinez, National Center for Advancing Translational Sciences, National Institutes of Health, Rockville, MD, USA; email: natalia.martinez@nih.gov Shen, M et al. Quantitative high-throughput phenotypic screening of pediatric cancer cell lines identifies multiple opportunities for drug repurposing. Oncotarget 2017 Dec 19;9(4):4758-4772. PMID 29435139.
The cells were obtained from University of North Carolina (UNC), Pediatric Preclinical Testing Program (PPT), and Coriell Institute (CI). qHTS apoptosis assay in 3D cultures: For the apoptosis assay, cells were assayed in phenol red-free growth media at a density of 1,000 cells/well. Thirty microliters of cells were dispensed into 384-well, ULA, round bottom plates (Corning) using a Multidrop dispenser. Plates were spun down at 1,000 rpm for 1 min and incubated at 37 C, 5% CO2, under a humidified atmosphere for 24 hours to allow spheroid formation. Ninety-two nanoliter of compounds and controls were subsequently transferred via GNF Pintool. Plates were sealed using a breathable seal (Diversified Biotech, Dedham, MA) and incubated for 24 hours at 37C before addition of CellEvent Caspase-3/7 green detection reagent (TheremoFisher Scientific). Staurosporine at final concentrations of 3 µM was used as positive control. Spheroids were imaged using bright-field and green (EX: […]) filters and analyzed with the Celigo Tumorsphere 1+2 application software. Spheroids were first identified using bright-field segmentation, and the average fluorescent intensity of the green channel was used to quantify caspase activation as percent activity based on neutral control DMSO and positive control.
With `CC[C@]1(O)C[C@@H]2CN(CCc3c([nH]c4ccccc34)[C@@](C(=O)OC)(c3cc4c(cc3OC)N(C)[C@H]3[C@@](O)(C(=O)OC)[C@H](OC(C)=O)[C@]5(CC)C=CCN6CC[C@]43[C@@H]65)C2)C1` the Potency was 72.2 nM (active). For `COc1c(C)c2c(c(O)c1C/C=C(\C)CCC(=O)O)C(=O)OC2`, the Potency was “inactive”. For `CC1(C)O[C@@H]2C[C@@H]3[C@H]4C[C@@H](F)C5=CC(=O)C=C[C@]5(C)[C@@]4(F)[C@@H](O)C[C@]3(C)[C@]2(C(=O)CO)O1`, the Potency was “inactive”. For `C=C1C(=CC=C2CCC[C@]3(C)[C@@H]([C@H](C)C=C[C@H](C)C(C)C)CC[C@@H]23)C[C@@H](O)C[C@@H]1O`, the Potency was “inactive”. For `CC(NCc1ccc2c(c1)nc(NC(=O)c1ccc(-c3cn[nH]c3)s1)n2CC(C)(C)O)C(C)(C)C` (stereo unspecified), the Potency was 1440 nM (active). For `COC(=O)Nc1nc2ccc(Sc3ccccc3)cc2[nH]1`, the Potency was 11400 nM (active).
